# pPAFAH FP inh: pPAFAH (human) enzyme inhibition; 1.5% of 330,000 active; inhibition, % at 3.39 µM; Q13093; AID 463082; recombinant pPAFAH, FP-rhodamine probe fluorescence polarization;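 active = inhibition above the mean inhibition across the screen plus 3 SD, cut at about 25% in these data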;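 also: inhibitors block binding of the rhodamine activity-based probe so polarization drops; 0% = enzyme with DMSO and 100% = wells lacking pPAFAH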
# Target sequence (Q13093 whole entry, looked up): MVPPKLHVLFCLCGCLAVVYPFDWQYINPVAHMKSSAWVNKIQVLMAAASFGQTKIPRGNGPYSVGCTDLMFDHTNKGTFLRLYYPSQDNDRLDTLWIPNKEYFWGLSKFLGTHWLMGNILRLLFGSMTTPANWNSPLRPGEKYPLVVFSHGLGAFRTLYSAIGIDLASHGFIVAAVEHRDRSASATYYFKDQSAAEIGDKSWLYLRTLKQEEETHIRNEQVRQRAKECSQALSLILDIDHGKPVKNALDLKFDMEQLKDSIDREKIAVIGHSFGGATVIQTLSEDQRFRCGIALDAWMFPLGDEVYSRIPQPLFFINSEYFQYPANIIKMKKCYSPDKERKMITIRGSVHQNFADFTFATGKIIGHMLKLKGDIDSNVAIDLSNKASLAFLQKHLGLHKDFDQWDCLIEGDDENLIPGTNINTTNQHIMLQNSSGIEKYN
# PAFAH2 inh: PAFAH2 (human) inhibition | Q99487 | recombinant PAFAH2, FP-rhodamine activity probe, fluorescence polarization | inhibition, % at 3.39 µM | 0.99% of 340,000 active | AID 492956;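 active = inhibition above the mean over all tested compounds plus 3 SD, cut at about 30% in these data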;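 also: inhibitors block probe labeling of enzyme so polarization drops; 0% = enzyme with DMSO and 100% = wells lacking PAFAH2 protein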
# PAFAH1B2 inh: blocks human PAF acetylhydrolase 1b catalytic subunit 2; P68402; recombinant PAFAH1B2, FP-rhodamine activity probe, fluorescence polarization; inhibition, % at 3.39 µM; 1.2% of 340,000 active;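 active = inhibition above the mean of all tested compounds plus 3 SD, cut at about 24% in these data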;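 also: 0% = enzyme with DMSO and 100% = wells lacking PAFAH1B2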
# ZTA DNA inh: ZTA (EBV) inhibition in EBNA-1 counter-screen | P03206 | ZTA-DNA binding, fluorescence polarization | inhibition, % at 11 µM | 0.15% of 320,000 active | AID 2234; in the data active = inhibition above about 33%
# EBNA-1 inh: blocks EBNA-1 binding to DNA; AID 1950; 0.34% of 300,000 active; inhibition, % at 14.8 µM; EBNA-1 DNA binding, fluorescence polarization; in the data active = inhibition above about 28%
# PAFAH1B3 inh: blocks human PAF acetylhydrolase 1B catalytic subunit 3; inhibition, % at 3.39 µM; recombinant PAFAH1B3, FP-rhodamine probe, fluorescence polarization; 0.28% of 340,000 active; Q15102;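 active = inhibition above the screen-wide average of all tested compounds plus 3 SD, cut at about 25% in these data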;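 also: 0% = enzyme with DMSO only and 100% = wells lacking PAFAH1B3 protein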
# Target sequence (Q15102 whole entry, looked up): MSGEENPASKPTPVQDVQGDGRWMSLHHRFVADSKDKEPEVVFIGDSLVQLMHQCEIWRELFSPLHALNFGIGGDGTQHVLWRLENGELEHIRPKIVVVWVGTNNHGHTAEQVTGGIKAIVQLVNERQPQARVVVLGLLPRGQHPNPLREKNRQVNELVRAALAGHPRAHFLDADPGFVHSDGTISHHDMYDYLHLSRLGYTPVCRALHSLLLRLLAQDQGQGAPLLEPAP
# An asterisk follows results filed as active; nt = not tested or not shown. Most compounds without a hit are left out; they make up all but 2.9% or so of the library.
SMILES,pPAFAH FP inh,PAFAH2 inh,PAFAH1B2 inh,ZTA DNA inh,EBNA-1 inh,PAFAH1B3 inh
CCOc1ccc(C2C3=C(CCCC3=O)Nc3ccc4ncccc4c32)cc1 (configuration not stated),28.7*,-0.1,1.2,0.0,-1.8,6.9
CC(C)C(NC(=O)OCc1ccccc1)C(=O)OCC(=O)N1CCCCC1 (configuration not stated),-1.5,1.1,5.4,-6.7,6.5,5.9
CC(=O)Nc1cccc(/C(C)=N/Nc2ccc(S(=O)(=O)Nc3ccccc3C(=O)O)cc2[N+](=O)[O-])c1,nt,38.3*,33.1*,nt,nt,23.0
COc1ccc2c(c1)CCCC21NC(=O)N(CC(=O)c2cc(F)ccc2F)C1=O (configuration not stated),-2.8,7.5,9.1,-2.7,nt,1.8
O=C(CCCN1C(=O)NC2(CCCC2)C1=O)Nc1ccc(F)cc1,-0.1,-4.9,1.6,0.7,nt,-0.2
COc1cccc(C(=O)N(Cc2ccco2)Cc2cc3cccc(C)c3[nH]c2=O)c1,24.9*,-3.5,2.4,-0.2,-6.8,8.7
O=C1c2ccccc2C(=O)N1OCc1ccc(Cl)cc1,3.9,1.1,13.2,-1.7,-1.1,3.8
CCCSc1nnc(NC(=O)CSc2nc3[nH]c(=O)cc(O)c3s2)s1,11.8,16.6,3.6,15.2,nt,9.4
COc1cc(CC(NC(C)=O)C(=O)NC2CCN(c3c(Cc4ccccc4)c(C)nc4ncnn34)CC2)cc(OC)c1 (configuration not stated),-3.7,2.3,3.3,0.7,-5.2,6.0
CCCn1c2ccccc2c2cnn(CC(=O)NCCCN3C(C)CCCC3C)c(=O)c21 (configuration not stated),0.2,2.2,4.8,-6.0,-3.5,2.2
Cc1cc(C)nc(/N=C(\N)Nc2ccc(C(C)C)cc2)n1,2.9,-1.9,2.9,-4.2,-4.9,5.5
CCN(CC(=O)NCc1ccc(Cl)cc1)C(=O)/C=C/c1ccccc1,5.6,2.2,26.5*,-3.5,12.1,6.1
COc1ccccc1CNC(=O)COC(=O)c1ccc(C(=O)c2ccccc2)cc1,23.9,-5.7,46.9*,nt,nt,-7.7
O=C(COc1ccc(Cl)cc1)c1ccc(O)cc1O,-2.1,-8.5,26.8*,1.3,-19.6,2.8
COc1ccc(OC)c(CCNC(=O)c2ccc3c(=O)[nH]c4c(C(=O)NC(C)C)sc(=S)n4c3c2)c1,22.0,60.1*,24.3*,-5.0,-7.6,20.7
c1ccc(OCc2noc(CN3CCC(C4CCCCC4)C3)n2)cc1 (configuration not stated),2.5,5.0,5.6,12.4,-0.3,5.5
O=C1OCC2=C1C(c1ccccc1)CC(=O)N2c1ccccc1 (configuration not stated),3.4,1.8,-5.8,-3.7,4.5,3.4
CCc1sc(C(=O)Nc2ncccc2C)cc1C,4.9,5.9,2.6,-0.1,8.5,5.5
Cc1ccc(C)n1-c1ccc(-c2ccnc(N)n2)cc1,nt,2.1,2.3,nt,nt,2.0
CCc1ccccc1NC(=O)c1cc(S(=O)(=O)N2CCc3ccccc32)cn1C,3.0,4.5,-0.5,9.8,-6.9,-1.8
Cc1nn(CCc2nn[nH]n2)c2nc(-c3ccc(C4CCCCC4)cc3)cc(C(F)(F)F)c12,27.1*,16.6,0.0,19.9,4.2,-6.5
O=C1C=CC2=C3c4cc(O)c(O)cc4CC3(O)COC2=C1O (configuration not stated),nt,85.0*,18.9,nt,nt,35.9*
CC(C)(C)c1cc(CCC(=O)NCc2ccccn2)cc(C(C)(C)C)c1O,5.3,-5.9,0.2,-0.5,8.9,-7.1
Cc1sc(NC(=O)CSc2n[nH]c(N)n2)c(C#N)c1C,nt,9.1,1.1,nt,nt,-3.1
COc1ccc(N(CC(=O)NC2CCCC2)C(=O)Cn2nnc(-c3ccc(OC)c(OC)c3)n2)c(OC)c1,4.0,10.5,2.5,-3.6,11.7,-4.7
SMILES,pPAFAH FP inh,PAFAH2 inh,PAFAH1B2 inh,ZTA DNA inh,EBNA-1 inh,PAFAH1B3 inh
O=C(O)/C(=C\c1ccc(F)cc1)c1ccc(-c2ccccc2)cc1,0.4,-2.5,1.9,2.0,-13.7,6.8
CCN(CC)S(=O)(=O)c1ccc(/C=C/C(=O)OCC(=O)NCc2ccco2)cc1,30.0*,74.8*,8.7,nt,nt,-5.8
CCOC(=O)C(CC(=O)O)=C(c1ccccc1)c1ccccc1,1.8,5.4,32.2*,6.1,-15.7,7.5
CCOC(=O)/C=C(\C)Sc1cc(O)c2ccccc2c1O,nt,30.6*,19.0,nt,nt,36.5*
CC(=O)c1sc(C(=O)O)c(-c2ccco2)c1-c1ccco1,23.2,8.4,7.0,7.5,-5.5,5.1
C=C1/C=C(\C)[C@](C)(O)C[C@H](O)CC(=O)[C@H](O)[C@@H](O)[C@H](C)C[C@H](C)OC(=O)/C(C)=C/CC/C=C/[C@@H]2O[C@H]2C[C@H](C)C1,10.3,nt,nt,nt,nt,nt
Cc1cc(-c2nc3cccnc3s2)ccc1NS(=O)(=O)c1cccs1,32.7*,5.3,7.9,13.5,1.7,1.7
CCOC(=O)C1CCN(C(=O)C2CC(=O)N(c3ccc4c(c3)OCCO4)C2)CC1 (configuration not stated),-0.1,-5.0,6.6,4.4,-5.8,-1.0
CC(=O)NC1=C(Nc2ccc(N(C)C)cc2)C(=O)c2ccccc2C1=O,6.5,7.6,4.0,37.0*,40.5*,12.9
Cc1ccc(NS(=O)(=O)c2cc(C(=O)OCC(=O)NCC3CCCO3)ccc2C)cc1 (configuration not stated),34.3*,11.8,3.5,0.8,6.5,0.9
Cc1cccc(-n2c(C)nc3cc(C(=O)N4CCOCC4)ccc32)c1,4.0,0.4,1.4,-1.7,-5.9,-2.8
O=C(O)CSc1cc(NS(=O)(=O)c2ccc(Br)cc2)c2ccccc2c1O,16.3,41.9*,52.0*,8.9,13.4,63.3*
Cc1cc(O)c2c(c1)C(=O)c1cc(O)cc(O)c1C2=O,29.8*,10.0,3.9,5.4,0.5,19.5
CCCCc1ccc(Nc2nc(CCC)cc(=O)[nH]2)cc1,28.7*,0.1,1.0,-6.2,-4.3,1.6
O=c1[nH][nH]c(C(F)(F)F)c1C=NCc1cccs1,2.1,-5.4,10.0,-17.4,-0.6,-4.5
Cc1ccc(-n2c(Cc3cccn3C)nnc2SCC(=O)NCc2ccco2)cc1,29.2*,3.1,1.3,-7.6,-5.7,2.9
COc1ccc(C2C(C#N)=C(N)Oc3cc(N)ccc32)cc1 (configuration not stated),nt,-0.9,7.5,nt,nt,4.1
CC(=O)Oc1c(-c2ccco2)oc2ccccc2c1=O,0.2,1.4,2.6,-8.8,5.5,5.8
N#CC1=C(S)N(c2ccccc2)C(c2ccc(-c3ccc(Cl)c(Cl)c3)o2)NC1=O (configuration not stated),34.0*,-1.4,-2.0,23.9,3.3,-4.3
CC1=C(C#N)C(=O)NC(=O)/C1=C/c1ccc(-c2ccc(S(N)(=O)=O)cc2)o1,15.1,8.7,0.0,2.8,6.0,23.7
Cn1c(CNS(=O)(=O)c2ccc(Br)cc2)n[nH]c1=S,6.9,4.1,24.4*,0.5,10.4,9.8

# High-throughput results deposited in PubChem by The Scripps Research Institute Molecular Screening Center.
